Measurements published in PubChem BioAssay (NCATS).
Where “and” joins values, the source holds several entries; their conditions need not be identical. Equal values may be shown once. Results filed as inconclusive are left out. Where a call stands in place of a potency, no number is given. Calls of active or inactive are those of the source. Unless noted, calls come from the whole dose curve; as a rule, active = well fitted curve in the direction sought with a large enough effect; inconclusive = small, poorly fitted or top-dose-only effect, or another doubt; inactive = no such curve, though single readings can be large; an effect the other way counts as inactive or inconclusive.

How the values were obtained:
[1] = qHTS for compounds that reverse cellular toxicity of Amyloid beta (A-beta) peptide in yeast: LOPAC Validation Assay (AID 720559)
Procedure, shortened: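 OD600 growth readout after 48 hr at 30 C; A-beta-toxic yeast plus pinned compounds in medium. Normalization: DMSO = negative, equimolar FeCl3 + clioquinol = positive.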

[2] = qHTS for Activators of Parkin Expression: LOPAC Validation Assay (NLuc Reporter) (AID 720572)
Procedure, shortened: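 Neuronal line stably carrying a FLuc/NLuc coincidence reporter under the Parkin promoter, seeded 24 h, then dosed in 7-point series for 24 h at 37 C. NLuc luminescence read after FLuc; normalized to DMSO and positive control (100%).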

[3] = qHTS for Activators of Parkin Expression: LOPAC Validation Assay (FLuc Reporter) (AID 720573)
Procedure, shortened: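 FLuc luminescence read-out from a neuronal line expressing a Parkin-promoter-driven coincidence reporter. Cells treated 24 h at 37 C, 5% CO2 with compounds at 7 concentrations; signal increase normalized to DMSO and positive control.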

[4] = molecular target: T1, Hexokinase-4 (Homo sapiens) + Glucokinase regulatory protein (Homo sapiens) (UniProt P35557+Q14397); assay: qHTS assay for inhibitors of recombinant human GCK-GKRP interaction: Diaphorase-coupled assay (AID 743205); note: potency is the fitted concentration of half-maximal effect
Procedure, shortened: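 Resorufin fluorescence (525/590 nm), read each minute over 30 min, reports GCK activity coupled via G6PDH and diaphorase. Reaction: 10 nM GST-GCK, 10 nM FLAG-GKRP, 5 mM glucose, 0.4 mM ATP, 0.15 mM NADP+, 0.1 mM resazurin.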

[5] = molecular target: T1, Hexokinase-4 (Homo sapiens) + Glucokinase regulatory protein (Homo sapiens); assay: qHTS assay for inhibitors of recombinant human GCK-GKRP interaction: ADP-Glo assay (AID 743206); note: potency is the fitted concentration of half-maximal effect
Procedure, shortened: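 GST-GCK and FLAG-GKRP (15 nM each in the dispensed mix, with 2 uM S6P) react with 0.4 mM ATP and 5 mM glucose (final) in Hepes pH 7.6 for 60 min at room temperature. ADP is measured by ADP-Glo luminescence.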

[6] = molecular target: T1, Hexokinase-4 (Homo sapiens) + Glucokinase regulatory protein (Homo sapiens); assay: qHTS assay for inhibitors of recombinant human GCK-GKRP interaction: HTRF assay (AID 743207); note: potency is the fitted concentration of half-maximal effect
Procedure, shortened: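 HTRF read-out (ex 320 nm; 615/665 nm emission) after 60 min RT equilibration of 5 nM GST-GCK, 5 nM FLAG-GKRP, 2 uM S6P, compound and anti-FLAG/anti-GST detection antibodies; signal normalized between DMSO wells with and without GCK.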

[7] = qHTS Assay for Identifying Gametocytocidal Compounds (AID 743244); note: potency is the fitted concentration of half-maximal effect;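 for max response: actives lower the fluorescent signal which means gametocytes are killed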; details: P. falciparum 3D7 stage III-V gametocytes, alamarBlue, 72 h; max response: stronger effect = lower value
Procedure, shortened: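 Compounds are pinned into medium, gametocytes (stage III–V, 3D7, 20,000 cells/well) added, and plates held 72 h at 37 °C in 5% CO2. AlamarBlue follows for 24 h before fluorescence reading.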

[8] = qHTS profiling of the MIPE4 collection as inhibitors of Plasmodium falciparum (3D7) proliferation (AID 743344; call rule not given here); details: P. falciparum 3D7 in erythrocytes, SYBR Green DNA fluorescence, 72 h; at 28.5 µM (top of the series) unless noted
Procedure, shortened: (§1)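 Erythrocytes infected with P. falciparum (0.3% parasitemia, 2.5% hematocrit) incubated with compounds 72 h at 37 C, 5% CO2. Lysis with saponin/Triton buffer containing SYBR Green I, overnight at room temperature in the dark; DNA fluorescence (485/535 nm) normalised to 0.29 uM artemisinin and DMSO.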

[9] = qHTS profiling of the MIPE4 collection as inhibitors of Plasmodium falciparum (DD2) proliferation (Rep 2) (AID 743346; call rule not given here); details: P. falciparum Dd2 in erythrocytes, SYBR Green DNA, 72 h; at 28.5 µM (top of the series) unless noted
Procedure, shortened: as §1

[10] = qHTS profiling of the MIPE4 collection as inhibitors of Plasmodium falciparum (HB3) proliferation (AID 743347; call rule not given here); details: P. falciparum HB3 in erythrocytes, SYBR Green DNA, 72 h; at 28.5 µM (top of the series) unless noted
Procedure, shortened: as §1

[11] = High-throughput drug toxicity screening in the BPDCN cell line Gen2.2 (AID 1224824; call rule not given here;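 note: cells exposed to compounds for 48 h before reading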); details: Gen2.2 BPDCN cells; at 45.8 µM (top of the series) unless noted
Procedure, shortened: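 CellTiter-Glo luminescence after 48 h compound exposure of Gen2.2 cells; percent activity set with DMSO as 100% and bortezomib (9.2 uM final) as 0%. Cells seeded at 500 per well, RPMI + 10% FBS, 37 °C.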

[12] = qHTS profiling of the MIPE4 collection as inhibitors of Plasmodium falciparum (DD2) proliferation (AID 743345; call rule not given here); details: P. falciparum Dd2 in erythrocytes, SYBR Green DNA, 72 h; at 28.5 µM (top of the series) unless noted
Procedure, shortened: as §1

T1 sequence (P35557 whole entry, looked up): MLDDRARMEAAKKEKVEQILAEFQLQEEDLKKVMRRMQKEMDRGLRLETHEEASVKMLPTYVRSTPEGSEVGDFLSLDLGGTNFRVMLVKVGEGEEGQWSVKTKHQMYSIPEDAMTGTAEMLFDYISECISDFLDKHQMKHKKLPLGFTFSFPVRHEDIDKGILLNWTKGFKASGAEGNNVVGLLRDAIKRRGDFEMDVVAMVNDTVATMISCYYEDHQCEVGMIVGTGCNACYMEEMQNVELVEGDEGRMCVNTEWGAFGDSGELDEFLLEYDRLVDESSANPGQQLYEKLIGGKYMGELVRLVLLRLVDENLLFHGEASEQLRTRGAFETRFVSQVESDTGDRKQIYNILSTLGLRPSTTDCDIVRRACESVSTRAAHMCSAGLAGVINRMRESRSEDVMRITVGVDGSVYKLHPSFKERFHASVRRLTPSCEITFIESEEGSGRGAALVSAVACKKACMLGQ
T1 sequence (Q14397 whole entry, looked up): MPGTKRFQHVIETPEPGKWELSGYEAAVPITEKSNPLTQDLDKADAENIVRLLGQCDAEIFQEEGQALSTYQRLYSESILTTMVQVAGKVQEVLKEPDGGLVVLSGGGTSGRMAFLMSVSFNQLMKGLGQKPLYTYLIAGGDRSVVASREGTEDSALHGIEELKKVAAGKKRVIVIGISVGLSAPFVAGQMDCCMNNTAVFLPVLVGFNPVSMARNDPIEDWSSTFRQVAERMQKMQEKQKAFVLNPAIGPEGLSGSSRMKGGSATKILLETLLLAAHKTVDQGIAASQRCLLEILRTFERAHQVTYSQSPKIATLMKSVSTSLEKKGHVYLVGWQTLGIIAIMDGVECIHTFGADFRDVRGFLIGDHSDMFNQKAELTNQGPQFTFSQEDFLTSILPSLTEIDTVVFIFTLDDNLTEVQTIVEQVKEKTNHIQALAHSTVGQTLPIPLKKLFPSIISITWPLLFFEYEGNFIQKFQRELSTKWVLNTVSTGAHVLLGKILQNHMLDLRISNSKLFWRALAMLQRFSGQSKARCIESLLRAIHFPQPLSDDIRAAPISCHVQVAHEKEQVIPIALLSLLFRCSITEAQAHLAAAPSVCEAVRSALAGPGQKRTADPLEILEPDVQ

SMILES	outcome [1]	outcome [2]	Potency [3]	Potency [4]	Potency [5]	Potency [6]	max response [7]	parasite growth, % of DMSO control [8]	parasite growth, % of control (lower = inhibition) [9]	growth, % of control [10]	cell viability, % of control (lower = more cytotoxic) [11]	Potency [7]	parasite growth remaining, % of DMSO control (lower = more inhibition) [12]
Cc1ccc(C(=O)Nc2ccc(S(=O)(=O)O)c3cc(S(=O)(=O)O)cc(S(=O)(=O)O)c23)cc1NC(=O)c1cccc(NC(=O)Nc2cccc(C(=O)Nc3cc(C(=O)Nc4ccc(S(=O)(=O)O)c5cc(S(=O)(=O)O)cc(S(=O)(=O)O)c45)ccc3C)c2)c1	inactive	inactive	inactive	28.2 µM (active)	5.62 µM (active)	17.8 µM (active)	35.1% (inactive) and 2.76% (inactive)	19.9%	23.2%	66.1%	58.9%	–	–
Cc1ccccc1N1C(=O)c2cc(S(N)(=O)=O)c(Cl)cc2NC1C (stereo not drawn)	inactive	inactive	inactive	inactive	inactive	inactive	6.66% (inactive) and 10.8% (inactive) and 1.37% (inactive)	92.5%	83.2%	72.5%	73.5%	–	–
O=C1c2c(O)ccc(O)c2C(=O)c2c(NCCNCCO)ccc(NCCNCCO)c21	inactive	inactive	inactive	inactive	inactive	inactive	–	0.962%	5.92%	0.795%	6.11%	7.94 µM (active) and 1.41 µM (active)	–
COc1ccc(C2CNC(=O)C2)cc1OC1CCCC1 (stereo not drawn)	inactive	inactive	inactive	inactive	inactive	inactive	8.29% (inactive) and 32.6% (inactive)	109%	116%	98.4%	170%	–	101%
Clc1ccccc1C(c1ccccc1)(c1ccccc1)n1ccnc1	inactive	inactive	inactive	–	inactive	inactive	–	4.91%	11%	5.57%	52.9%	2.51 µM (active) and 2.09 µM (active)	6.19%
Nc1nc2c(ncn2COC(CO)CO)c(=O)[nH]1	inactive	inactive	inactive	–	inactive	inactive	-13.4% (inactive) and 3.21% (inactive)	91.1%	84.9%	49%	5.03%	–	92.5%
COc1ccccc1OCC(O)CN1CCN(CC(=O)Nc2c(C)cccc2C)CC1 (stereo not drawn)	inactive	inactive	inactive	–	inactive	inactive	19.4% (inactive) and 42.5% (inactive)	126%	193%	101%	126%	–	97.5%
CN1CCN2c3ccccc3Cc3ccccc3C2C1 (stereo not drawn)	inactive	inactive	inactive	–	inactive	inactive	25.6% (inactive)	56.9%	44.9%	99.7%	83.4%	–	60.5%
CCC1(C)CC(=O)NC1=O (stereo not drawn)	inactive	inactive	inactive	inactive	inactive	inactive	19% (inactive) and 33% (inactive)	99.5%	–	102%	184%	–	–
CCCCc1oc2ccccc2c1C(=O)c1cc(I)c(OCCN(CC)CC)c(I)c1	inactive	inactive	inactive	inactive	inactive	inactive	–	6.22%	19.3%	8.19%	84.7%	–	6.54%
CNCCCC12CCC(c3ccccc31)c1ccccc12	inactive	inactive	inactive	inactive	inactive	inactive	–	16.9%	21.9%	7.27%	8.38%	–	21.8%
CCc1cccc2c3c([nH]c12)C(CC)(CC(=O)O)OCC3 (stereo not drawn)	inactive	inactive	inactive	inactive	inactive	inactive	10.8% (inactive) and -5.14% (inactive)	71%	85%	94.1%	138%	–	86%
NCCCCCC(=O)O	inactive	inactive	inactive	inactive	inactive	inactive	-0.169% (inactive) and -6.11% (inactive)	417%	118%	708%	140%	–	–
CN1CCC(=C2c3ccccc3CC(=O)c3sccc32)CC1	inactive	inactive	inactive	inactive	inactive	inactive	–	13.6%	40.5%	12.6%	14.3%	–	–
CN(C)CCC=C1c2ccccc2C=Cc2ccccc21	inactive	inactive	inactive	inactive	inactive	inactive	–	58.1%	42.4%	68.3%	41.3%	10 µM (active)	62.8%
CN(C)c1nc(N(C)C)nc(N(C)C)n1	inactive	inactive	inactive	inactive	inactive	inactive	17.1% (inactive) and -2.91% (inactive)	89.4%	104%	101%	97.5%	–	–
CC1COc2c(N3CCN(C)CC3)c(F)cc3c(=O)c(C(=O)O)cn1c23 (stereo not drawn)	inactive	inactive	inactive	inactive	inactive	inactive	18.2% (inactive) and 27.4% (inactive)	59.3%	76.4%	76.3%	147%	–	–
